# From article PMC7862700, “An all-to-all approach to the identification of sequence-specific readers for epigenetic DNA modifications on cytosine”
# What was measured:
# Assay in all cases: DAPPL (digital affinity profiling via proximity ligation, sequencing); 10 mM Tris-HCl pH 7.5, 50 mM NaCl, 1 mM DTT, 4% glycerol, room temperature, 30 min; GST-TFs on glutathione beads, 16-mer random dsDNA library, 0.1% formaldehyde crosslink after washing; high values mean tight binding
# [1] = molecular target: T1, FEV (Homo sapiens, UniProt Q99581 1-238); settings: protein: recombinant; tags: N-terminal GST; dsDNA, one strand shown
# T1 sequence: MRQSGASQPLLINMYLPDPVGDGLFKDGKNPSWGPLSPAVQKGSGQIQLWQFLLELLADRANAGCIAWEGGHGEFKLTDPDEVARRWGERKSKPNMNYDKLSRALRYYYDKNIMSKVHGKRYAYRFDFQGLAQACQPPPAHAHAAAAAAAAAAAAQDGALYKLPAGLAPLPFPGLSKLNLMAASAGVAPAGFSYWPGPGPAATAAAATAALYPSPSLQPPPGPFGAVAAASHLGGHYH
# Outline: (§1)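 Sequencing on an Illumina NextSeq500 followed washing, crosslinking with 0.1% formaldehyde, proximity ligation (BsaI/T4 ligase, 1 h, 37 °C) and PCR amplification of pools that had been incubated for 30 min at room temperature with 200 nmole of a random double-stranded 16-mer DNA library in Tris/NaCl/DTT/glycerol buffer. Each pool held DNA-barcoded human transcription factors, expressed in yeast as GST fusions and captured on glutathione beads, plus a tag-only sample. Binding signal is a hexamer's read frequency for a factor divided by its frequency in the tag-only sample.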
# [2] = molecular target: ETV5 (Homo sapiens, UniProt P41161 1-510); settings: protein: recombinant; tags: N-terminal GST; dsDNA, one strand shown
# ETV5, sequence (P41161 whole entry): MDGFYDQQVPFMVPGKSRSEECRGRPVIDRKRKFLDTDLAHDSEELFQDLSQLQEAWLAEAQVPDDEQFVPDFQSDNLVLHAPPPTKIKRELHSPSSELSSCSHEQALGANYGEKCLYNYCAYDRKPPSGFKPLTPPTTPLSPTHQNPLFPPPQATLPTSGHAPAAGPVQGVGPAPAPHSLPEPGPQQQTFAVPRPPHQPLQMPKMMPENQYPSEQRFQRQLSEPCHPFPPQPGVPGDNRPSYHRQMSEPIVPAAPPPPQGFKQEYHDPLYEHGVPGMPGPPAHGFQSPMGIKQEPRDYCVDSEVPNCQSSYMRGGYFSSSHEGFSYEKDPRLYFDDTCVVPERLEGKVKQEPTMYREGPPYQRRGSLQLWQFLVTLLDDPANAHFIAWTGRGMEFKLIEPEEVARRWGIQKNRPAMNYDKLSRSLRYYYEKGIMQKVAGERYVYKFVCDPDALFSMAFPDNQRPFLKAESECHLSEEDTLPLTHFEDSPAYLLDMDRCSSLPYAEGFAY
# Outline: as §1
# [3] = molecular target: HSF1 (Homo sapiens, UniProt Q00613 1-529); settings: protein: recombinant; tags: N-terminal GST; chain copies: 3; dsDNA, one strand shown
# HSF1, sequence (Q00613 whole entry): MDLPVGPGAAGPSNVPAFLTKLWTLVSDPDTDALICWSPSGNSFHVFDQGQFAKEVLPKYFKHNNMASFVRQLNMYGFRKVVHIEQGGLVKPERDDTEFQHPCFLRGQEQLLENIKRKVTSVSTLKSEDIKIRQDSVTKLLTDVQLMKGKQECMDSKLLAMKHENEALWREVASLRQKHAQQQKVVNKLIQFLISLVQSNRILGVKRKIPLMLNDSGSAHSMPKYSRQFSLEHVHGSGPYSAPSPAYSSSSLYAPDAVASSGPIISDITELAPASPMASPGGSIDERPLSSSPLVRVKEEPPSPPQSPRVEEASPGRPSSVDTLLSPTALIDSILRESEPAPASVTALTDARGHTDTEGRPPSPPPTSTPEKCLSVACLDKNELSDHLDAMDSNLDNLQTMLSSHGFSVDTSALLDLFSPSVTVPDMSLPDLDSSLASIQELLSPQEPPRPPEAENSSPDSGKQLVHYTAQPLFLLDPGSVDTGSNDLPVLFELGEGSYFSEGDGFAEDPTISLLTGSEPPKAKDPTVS
# Outline: as §1
# [4] = molecular target: T2, SPIC (Homo sapiens, UniProt Q8N5J4 1-248); settings: protein: recombinant; tags: N-terminal GST; dsDNA, one strand shown
# T2 sequence: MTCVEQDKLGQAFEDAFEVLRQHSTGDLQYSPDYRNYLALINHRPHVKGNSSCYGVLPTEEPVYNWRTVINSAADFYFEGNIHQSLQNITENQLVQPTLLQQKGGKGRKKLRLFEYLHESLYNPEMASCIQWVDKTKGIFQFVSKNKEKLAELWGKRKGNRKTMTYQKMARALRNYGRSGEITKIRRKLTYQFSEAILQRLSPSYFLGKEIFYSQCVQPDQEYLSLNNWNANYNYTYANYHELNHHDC
# Outline: as §1
# [5] = molecular target: ELF4 (Homo sapiens, UniProt Q99607 1-663); settings: protein: recombinant; tags: N-terminal GST; dsDNA, one strand shown
# ELF4, sequence (Q99607 whole entry): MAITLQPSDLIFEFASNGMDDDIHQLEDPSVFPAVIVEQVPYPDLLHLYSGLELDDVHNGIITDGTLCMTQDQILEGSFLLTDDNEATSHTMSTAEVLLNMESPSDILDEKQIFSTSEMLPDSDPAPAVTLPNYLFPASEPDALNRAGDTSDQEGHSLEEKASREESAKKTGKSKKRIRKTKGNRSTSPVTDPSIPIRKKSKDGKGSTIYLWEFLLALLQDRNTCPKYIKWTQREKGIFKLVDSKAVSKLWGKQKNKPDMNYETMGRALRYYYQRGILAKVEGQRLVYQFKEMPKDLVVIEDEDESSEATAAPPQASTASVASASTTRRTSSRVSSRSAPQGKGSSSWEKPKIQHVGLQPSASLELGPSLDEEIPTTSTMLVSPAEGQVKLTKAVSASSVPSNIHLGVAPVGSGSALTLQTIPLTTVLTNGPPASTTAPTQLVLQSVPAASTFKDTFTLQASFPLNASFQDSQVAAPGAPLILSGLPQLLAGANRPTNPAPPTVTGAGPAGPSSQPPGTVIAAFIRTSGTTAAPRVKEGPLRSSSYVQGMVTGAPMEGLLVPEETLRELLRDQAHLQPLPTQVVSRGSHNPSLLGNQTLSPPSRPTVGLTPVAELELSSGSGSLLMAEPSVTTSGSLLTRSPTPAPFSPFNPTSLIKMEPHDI
# Outline: as §1
# [6] = molecular target: T3, ELK4 (Homo sapiens, UniProt P28324-2 1-405); settings: protein: recombinant; tags: N-terminal GST; dsDNA, one strand shown
# T3 sequence: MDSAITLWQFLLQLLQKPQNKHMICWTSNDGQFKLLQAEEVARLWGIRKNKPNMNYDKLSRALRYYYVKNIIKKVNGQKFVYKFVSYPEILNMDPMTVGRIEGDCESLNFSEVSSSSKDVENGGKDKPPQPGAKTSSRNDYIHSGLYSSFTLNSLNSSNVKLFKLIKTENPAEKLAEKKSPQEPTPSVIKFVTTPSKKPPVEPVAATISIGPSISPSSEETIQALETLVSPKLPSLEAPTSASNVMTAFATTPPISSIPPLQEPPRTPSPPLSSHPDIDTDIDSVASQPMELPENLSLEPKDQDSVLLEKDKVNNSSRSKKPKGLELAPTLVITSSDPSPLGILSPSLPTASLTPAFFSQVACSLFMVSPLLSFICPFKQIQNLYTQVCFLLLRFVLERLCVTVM
# Outline: as §1
# [7] = molecular target: T4, ETV2 (Homo sapiens, UniProt O00321 1-342); settings: protein: recombinant; tags: N-terminal GST; dsDNA, one strand shown
# T4 sequence: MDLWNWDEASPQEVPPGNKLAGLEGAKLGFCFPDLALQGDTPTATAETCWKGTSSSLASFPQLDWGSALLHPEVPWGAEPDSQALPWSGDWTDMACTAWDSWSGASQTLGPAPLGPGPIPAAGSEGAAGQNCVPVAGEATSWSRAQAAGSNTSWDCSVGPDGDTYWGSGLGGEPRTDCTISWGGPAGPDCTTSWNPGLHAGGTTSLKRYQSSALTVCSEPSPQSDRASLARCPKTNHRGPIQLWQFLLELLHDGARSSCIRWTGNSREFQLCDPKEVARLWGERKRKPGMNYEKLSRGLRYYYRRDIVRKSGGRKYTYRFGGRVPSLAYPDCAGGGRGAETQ
# Outline: as §1
# [8] = molecular target: T5, ELF3 (Homo sapiens, UniProt P78545 1-371); settings: protein: recombinant; tags: N-terminal GST; dsDNA, one strand shown
# T5 sequence: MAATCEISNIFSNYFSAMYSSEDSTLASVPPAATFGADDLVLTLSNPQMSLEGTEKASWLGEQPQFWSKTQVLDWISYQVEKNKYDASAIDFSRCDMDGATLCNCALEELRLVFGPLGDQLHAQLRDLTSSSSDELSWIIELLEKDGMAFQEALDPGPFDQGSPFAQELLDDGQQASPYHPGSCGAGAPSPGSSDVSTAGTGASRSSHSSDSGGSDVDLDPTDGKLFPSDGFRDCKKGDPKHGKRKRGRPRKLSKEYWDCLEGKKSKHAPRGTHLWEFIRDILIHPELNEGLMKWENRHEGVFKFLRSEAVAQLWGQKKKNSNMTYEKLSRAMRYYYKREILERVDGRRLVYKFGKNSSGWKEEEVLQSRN
# Outline: as §1
# [9] = molecular target: ETV1 (Homo sapiens, UniProt P50549 1-477); settings: protein: recombinant; tags: N-terminal GST; dsDNA, one strand shown
# ETV1, sequence (P50549 whole entry): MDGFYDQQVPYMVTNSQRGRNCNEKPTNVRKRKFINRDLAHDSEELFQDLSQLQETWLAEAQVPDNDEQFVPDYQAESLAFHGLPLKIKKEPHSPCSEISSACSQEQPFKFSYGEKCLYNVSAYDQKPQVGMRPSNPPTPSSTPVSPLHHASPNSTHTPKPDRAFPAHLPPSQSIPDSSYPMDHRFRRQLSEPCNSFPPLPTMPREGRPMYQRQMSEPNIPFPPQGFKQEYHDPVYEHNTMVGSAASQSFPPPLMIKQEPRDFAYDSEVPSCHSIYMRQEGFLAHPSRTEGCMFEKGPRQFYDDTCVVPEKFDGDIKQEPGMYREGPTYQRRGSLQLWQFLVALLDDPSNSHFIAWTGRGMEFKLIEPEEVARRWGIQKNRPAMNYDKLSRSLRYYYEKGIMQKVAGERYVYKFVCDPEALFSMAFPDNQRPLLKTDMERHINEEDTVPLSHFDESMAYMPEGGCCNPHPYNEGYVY
# Outline: as §1
# [10] = molecular target: T6, ERF (Homo sapiens, UniProt P50548 1-548); settings: protein: recombinant; tags: N-terminal GST; dsDNA, one strand shown
# T6 sequence: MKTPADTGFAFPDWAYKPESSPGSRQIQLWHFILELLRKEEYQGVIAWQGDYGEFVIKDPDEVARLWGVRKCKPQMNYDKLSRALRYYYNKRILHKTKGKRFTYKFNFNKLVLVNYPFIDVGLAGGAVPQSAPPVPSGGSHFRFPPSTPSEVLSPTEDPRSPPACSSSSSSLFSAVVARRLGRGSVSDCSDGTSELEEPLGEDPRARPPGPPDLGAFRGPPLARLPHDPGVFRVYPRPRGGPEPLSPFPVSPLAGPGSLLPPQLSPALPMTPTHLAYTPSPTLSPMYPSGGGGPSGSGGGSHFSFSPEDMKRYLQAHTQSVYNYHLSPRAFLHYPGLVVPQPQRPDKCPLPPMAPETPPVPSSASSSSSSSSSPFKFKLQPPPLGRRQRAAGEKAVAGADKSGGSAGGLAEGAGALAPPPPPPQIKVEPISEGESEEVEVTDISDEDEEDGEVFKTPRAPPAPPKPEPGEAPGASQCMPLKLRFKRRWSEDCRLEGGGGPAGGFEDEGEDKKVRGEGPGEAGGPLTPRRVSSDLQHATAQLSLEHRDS
# Outline: as §1
# [11] = molecular target: T7, ETV3L (Homo sapiens, UniProt Q6ZN32 1-361); settings: protein: recombinant; tags: N-terminal GST; dsDNA, one strand shown
# T7 sequence: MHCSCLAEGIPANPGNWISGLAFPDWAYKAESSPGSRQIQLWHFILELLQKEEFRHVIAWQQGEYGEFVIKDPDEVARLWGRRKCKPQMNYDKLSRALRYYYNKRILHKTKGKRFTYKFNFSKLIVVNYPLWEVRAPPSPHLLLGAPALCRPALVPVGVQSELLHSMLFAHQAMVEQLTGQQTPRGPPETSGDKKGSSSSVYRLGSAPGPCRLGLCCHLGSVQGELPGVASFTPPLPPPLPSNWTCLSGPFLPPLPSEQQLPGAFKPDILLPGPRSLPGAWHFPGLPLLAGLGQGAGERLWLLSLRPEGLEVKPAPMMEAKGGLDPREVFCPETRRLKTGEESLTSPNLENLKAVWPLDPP
# Outline: as §1
# [12] = molecular target: T8, ETS2 (Homo sapiens, UniProt P15036 1-469); settings: protein: recombinant; tags: N-terminal GST; dsDNA, one strand shown
# T8 sequence: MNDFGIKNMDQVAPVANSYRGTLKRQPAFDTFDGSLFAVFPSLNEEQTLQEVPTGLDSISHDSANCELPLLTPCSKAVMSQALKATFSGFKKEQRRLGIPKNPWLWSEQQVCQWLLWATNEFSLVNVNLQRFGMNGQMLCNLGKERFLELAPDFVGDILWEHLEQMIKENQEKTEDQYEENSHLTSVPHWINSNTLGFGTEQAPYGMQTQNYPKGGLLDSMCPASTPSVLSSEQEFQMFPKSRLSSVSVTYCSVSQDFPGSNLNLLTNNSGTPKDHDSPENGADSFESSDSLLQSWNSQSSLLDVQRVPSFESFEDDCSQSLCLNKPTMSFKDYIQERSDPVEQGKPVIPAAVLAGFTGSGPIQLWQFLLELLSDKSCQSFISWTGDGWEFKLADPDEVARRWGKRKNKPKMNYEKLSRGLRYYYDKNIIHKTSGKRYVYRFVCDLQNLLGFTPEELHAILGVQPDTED
# Outline: as §1
# [13] = molecular target: T9, SPDEF (Homo sapiens, UniProt O95238 1-335); settings: protein: recombinant; tags: N-terminal GST; dsDNA, one strand shown
# T9 sequence: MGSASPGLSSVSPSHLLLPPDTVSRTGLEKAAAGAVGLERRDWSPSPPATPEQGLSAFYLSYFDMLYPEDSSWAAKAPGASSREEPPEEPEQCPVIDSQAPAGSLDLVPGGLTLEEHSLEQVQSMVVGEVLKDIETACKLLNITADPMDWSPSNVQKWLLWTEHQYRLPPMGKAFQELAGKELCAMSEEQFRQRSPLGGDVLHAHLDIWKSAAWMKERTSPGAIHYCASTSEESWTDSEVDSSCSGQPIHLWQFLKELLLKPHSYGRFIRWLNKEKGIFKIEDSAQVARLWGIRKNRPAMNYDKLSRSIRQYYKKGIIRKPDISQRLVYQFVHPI
# Outline: as §1
# [14] = molecular target: T10, ETV7 (Homo sapiens, UniProt Q9Y603 1-341); settings: protein: recombinant; tags: N-terminal GST; dsDNA, one strand shown
# T10 sequence: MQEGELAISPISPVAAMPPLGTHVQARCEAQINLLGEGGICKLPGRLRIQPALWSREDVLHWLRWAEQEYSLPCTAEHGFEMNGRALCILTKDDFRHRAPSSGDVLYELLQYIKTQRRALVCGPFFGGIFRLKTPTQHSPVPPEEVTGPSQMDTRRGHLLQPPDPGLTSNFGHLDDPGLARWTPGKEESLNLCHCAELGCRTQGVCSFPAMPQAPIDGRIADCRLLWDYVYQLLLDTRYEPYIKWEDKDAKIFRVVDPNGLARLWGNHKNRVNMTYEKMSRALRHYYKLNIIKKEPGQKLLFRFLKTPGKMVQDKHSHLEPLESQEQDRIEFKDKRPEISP
# Outline: as §1
# [15] = molecular target: T11, ELF5 (Homo sapiens, UniProt Q9UKW6-2 1-255); settings: protein: recombinant; tags: N-terminal GST; dsDNA, one strand shown
# T11 sequence: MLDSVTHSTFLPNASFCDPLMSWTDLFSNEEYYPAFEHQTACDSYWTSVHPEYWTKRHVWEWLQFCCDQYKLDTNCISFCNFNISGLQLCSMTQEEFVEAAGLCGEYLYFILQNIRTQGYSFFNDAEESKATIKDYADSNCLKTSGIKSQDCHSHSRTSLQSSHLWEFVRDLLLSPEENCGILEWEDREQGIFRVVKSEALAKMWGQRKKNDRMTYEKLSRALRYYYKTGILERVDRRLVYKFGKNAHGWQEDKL
# Outline: as §1
# [16] = molecular target: T12, ETV3 (Homo sapiens, UniProt P41162-2 1-143); settings: protein: recombinant; tags: N-terminal GST; dsDNA, one strand shown
# T12 sequence: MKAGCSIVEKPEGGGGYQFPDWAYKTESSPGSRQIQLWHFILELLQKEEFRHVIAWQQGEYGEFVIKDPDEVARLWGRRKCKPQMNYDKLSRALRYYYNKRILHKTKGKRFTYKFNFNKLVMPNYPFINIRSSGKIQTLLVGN
# Outline: as §1
# [17] = molecular target: ETV6 (Homo sapiens, UniProt P41212 1-452); settings: protein: recombinant; tags: N-terminal GST; dsDNA, one strand shown
# ETV6, sequence (P41212 whole entry): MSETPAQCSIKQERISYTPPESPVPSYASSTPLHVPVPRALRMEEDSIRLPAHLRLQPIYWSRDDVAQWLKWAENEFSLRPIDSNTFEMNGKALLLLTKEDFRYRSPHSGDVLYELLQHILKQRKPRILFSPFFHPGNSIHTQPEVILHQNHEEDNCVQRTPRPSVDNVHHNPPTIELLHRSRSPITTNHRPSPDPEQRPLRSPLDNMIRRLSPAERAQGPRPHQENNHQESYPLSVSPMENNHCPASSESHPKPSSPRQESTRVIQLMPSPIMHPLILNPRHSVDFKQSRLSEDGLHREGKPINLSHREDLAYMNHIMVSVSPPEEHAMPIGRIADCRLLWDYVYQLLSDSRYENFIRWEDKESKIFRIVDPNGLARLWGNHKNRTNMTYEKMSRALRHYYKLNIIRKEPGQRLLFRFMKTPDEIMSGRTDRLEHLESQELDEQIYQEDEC
# Outline: as §1
sequence,measurement,setting,value
TGTACC,binding signal,[1],"1.38 fold enrichment (6-mer frequency, TF over GST control)"
same,binding signal,[2],"1.4 fold enrichment (6-mer frequency, TF over GST control)"
same,binding signal,[3],"1.03 fold enrichment (6-mer frequency, TF over GST control)"
same,binding signal,[4],"1.39 fold enrichment (6-mer frequency, TF over GST control)"
same,binding signal,[5],"1.26 fold enrichment (6-mer frequency, TF over GST control)"
same,binding signal,[6],"1.39 fold enrichment (6-mer frequency, TF over GST control)"
same,binding signal,[7],"1.35 fold enrichment (6-mer frequency, TF over GST control)"
same,binding signal,[8],"1.38 fold enrichment (6-mer frequency, TF over GST control)"
same,binding signal,[9],"1.37 fold enrichment (6-mer frequency, TF over GST control)"
same,binding signal,[10],"1.17 fold enrichment (6-mer frequency, TF over GST control)"
same,binding signal,[11],"1.34 fold enrichment (6-mer frequency, TF over GST control)"
same,binding signal,[12],"1.38 fold enrichment (6-mer frequency, TF over GST control)"
same,binding signal,[13],"1.47 fold enrichment (6-mer frequency, TF over GST control)"
same,binding signal,[14],"1.26 fold enrichment (6-mer frequency, TF over GST control)"
same,binding signal,[15],"1.27 fold enrichment (6-mer frequency, TF over GST control)"
same,binding signal,[16],"1.35 fold enrichment (6-mer frequency, TF over GST control)"
same,binding signal,[17],"1.28 fold enrichment (6-mer frequency, TF over GST control)"
